# Reference: PubChem BioAssay
# Records with an inconclusive call do not appear. The source made the active and inactive calls. Cut-off read from the data, not from the text of the source, unless noted: active = inhibition above about 80%; inactive = the rest.
# Columns and labels:
# [1] = HDN33 neuroblastoma growth inhibition, cell-based, chromothripsis tumors, cisplatin or BGB combos (AID 1671450); details: HDN33 neuroblastoma cells, stronger effect = higher value;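 note: cells exposed to compound for four days; 0% = vehicle DMSO and 100% = cell killing by high DMSO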
# [2] = LFS_MB_1R medulloblastoma cell growth inhibition, synergistic combos for chromothripsis tumors, cisplatin or BGB combos (AID 1671452); details: LFS_MB_1R medulloblastoma cells, stronger effect = higher value;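 note: cells exposed for 96 hours before readout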
# [3] = HTB85 osteosarcoma cell growth inhibition, synergistic combos for chromothripsis tumors, BGB or cisplatin IC20 combos (AID 1671453); details: HTB85 osteosarcoma cells, drug combinations, stronger effect = higher value;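 note: cells exposed for 96 hours before readout; 0% = vehicle DMSO and 100% = high DMSO killing control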
# [4] = CRL2098 osteosarcoma cell growth inhibition, synergistic combos for chromothripsis tumors, BGB or cisplatin IC20 combos (AID 1671454); details: CRL2098 osteosarcoma cells, drug combinations, stronger effect = higher value;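 note: cells exposed for 96 h before readout; 0% = vehicle DMSO and 100% = killing by high DMSO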
# [5] = HD-MB03 medulloblastoma cell growth inhibition, synergistic combos for chromothripsis tumors, BGB or cisplatin IC20 combos (AID 1671455; in the data active = inhibition above about 83%;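 note: 0% = vehicle DMSO and 100% = high DMSO as cytotoxic control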); details: HD-MB03 medulloblastoma cells, stronger effect = higher value
# [6] = UWB1.289 ovarian carcinoma cell growth inhibition, synergistic combos for chromothripsis tumors, BGB or cisplatin combos (AID 1671456); details: UWB1.289 ovarian carcinoma cells, stronger effect = higher value;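 note: cells exposed to compound for four days; 0% = vehicle DMSO and 100% = killing by high DMSO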
# [7] = LFS_MB_2R medulloblastoma cell growth inhibition, synergistic combos for chromothripsis tumors, cisplatin combos (AID 1671457); details: LFS_MB_2R medulloblastoma cells, stronger effect = higher value;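 note: cells exposed to compound for four days before readout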
# [8] = MDA-MB-436 breast carcinoma cell growth inhibition, synergistic combos for chromothripsis tumors, BGB or cisplatin combos (AID 1671458; call rule not given here;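 note: cells exposed for 96 hours; 0% = vehicle DMSO and 100% = killing by high DMSO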); details: MDA-MB-436 breast carcinoma growth inhibition, drug combinations, stronger effect = higher value
# [9] = UWB1.289_BRCA1 ovarian cancer growth, cell-based, BGB or cisplatin combinations (AID 1671459); details: UWB1.289 BRCA1 ovarian carcinoma, drug combinations, stronger effect = higher value
# [10] = human astrocyte viability loss, single and combined drugs, cytotoxicity control for chromothriptic childhood tumor combination screen, cell-based, BGB or cisplatin IC20 combos (AID 1671460); details: Human astrocytes, drug combinations, stronger effect = higher value;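 note: cells exposed to compounds for 96 hours before viability readout; 0% = vehicle and 100% = killing control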
# [11] = growth inhibition of BT084 medulloblastoma cells, cell-based, ICGC_MB145, cisplatin and BGB IC40 combos (AID 1671461); details: drug combinations, stronger effect = higher value;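 note: cells exposed to drugs for 96 hours; 0% = vehicle DMSO and 100% = high DMSO full killing control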
# [12] = growth inhibition of RCMB18 medulloblastoma cells, cell-based, cisplatin and BGB IC40 combos (AID 1671462); details: stronger effect = higher value;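 note: cells exposed to compound for four days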
# [13] = growth inhibition of CRL1545 osteosarcoma cells, cell-based, cisplatin and BGB IC20 combos (AID 1671464); details: stronger effect = higher value;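 note: cells exposed to compound for 96 hours before readout; 0% = vehicle DMSO and 100% = high DMSO killing control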
# [14] = protection against mutant huntingtin cytotoxicity, PC12 cells, LDH release (AID 1610); details: PC12 mutant huntingtin toxicity, final LDH at 4 uM, stronger effect = lower value
# [15] = inhibitors of Cryptococcus chitosan production, flow cytometry, Cibacron Brilliant Red staining (AID 1347148; call rule not given here;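 note: compound exposure lasted three days at 37 degrees C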); details: Cryptococcus neoformans chitosan, stronger effect = lower value; at 99.1 µM unless noted
# [16] = measured here: with BGB IC20 combination, at 0.5 µM
# [17] = measured here: with cisplatin IC20 combination, at 0.5 µM
# [18] = measured here: combination with cisplatin, at 0.5 µM
# [19] = measured here: combination with cisplatin, at 5 µM
structure (smiles),measurement,setting,value
CCn1cc(C(=O)O)c(=O)c2cc(F)c(N3CCNCC3)cc21,inhibition,"[1]; BGB combo, at 5 µM",-0.689%
same,inhibition,[1]; at 0.5 µM,12.2% (inactive)
same,inhibition,"[1]; cisplatin combo, at 5 µM",-11.9%
same,inhibition,[1]; [16],32.5%
same,inhibition,[1]; [17],3.81%
same,inhibition,"[1]; single agent, at 5 µM",-7.4%
same,inhibition,[2]; at 0.5 µM,16.4% (inactive)
same,inhibition,"[2]; measured here: combination with BGB IC40, at 0.05 µM",-0.695%
same,inhibition,[2]; [18],26.1%
same,inhibition,[2]; [19],22.9%
same,inhibition,[3]; at 0.5 µM,-8.02% (inactive)
same,inhibition,"[3]; measured here: with BGB IC20, at 0.5 µM",-33.2%
same,inhibition,"[3]; measured here: with BGB IC20, at 5 µM",-19.1%
same,inhibition,"[3]; measured here: with cisplatin IC20, at 0.5 µM",12.6%
same,inhibition,"[3]; measured here: with cisplatin IC20, at 5 µM",-7.29%
same,inhibition,"[3]; single agent, at 5 µM",1.89%
same,inhibition,[4]; at 0.5 µM,-43.9% (inactive)
same,inhibition,"[4]; measured here: combination with BGB at IC20, at 0.5 µM",-32.8%
same,inhibition,"[4]; measured here: combination with cisplatin at IC20, at 0.5 µM",-33.5%
same,inhibition,[5]; at 0.5 µM,-1.96% (inactive)
same,inhibition,"[5]; measured here: combo with BGB at IC20, at 0.5 µM",-6.97%
same,inhibition,"[5]; measured here: combo with cisplatin at IC20, at 0.5 µM",4.39%
same,inhibition,[6]; at 0.5 µM,3.04% (inactive)
same,inhibition,"[6]; measured here: inhibition with BGB combination, at 0.05 µM",-22.6%
same,inhibition,"[6]; measured here: inhibition with cisplatin combination, at 0.05 µM",-1.67%
same,inhibition,[7]; at 0.5 µM,-18.9% (inactive)
same,inhibition,[7]; [18],-13.2%
same,inhibition,[7]; [19],-11.8%
same,inhibition,[8]; at 0.5 µM,-18.4% (inactive)
same,inhibition,"[8]; measured here: BGB combination, at 0.5 µM",-12.8%
same,inhibition,"[8]; measured here: BGB combination, at 5 µM",-3.58%
same,inhibition,"[8]; measured here: cisplatin combination, at 0.5 µM",-41.9%
same,inhibition,"[8]; measured here: cisplatin combination, at 5 µM",-18.8%
same,inhibition,"[9]; BGB combination, concentration series, at 5 µM",-3.45%
same,inhibition,[9]; at 0.5 µM,2.01% (inactive)
same,inhibition,"[9]; cisplatin combination, concentration series, at 5 µM",12.5%
same,inhibition,[10]; at 0.5 µM,5.02% (inactive)
same,inhibition,"[10]; measured here: combo with BGB IC20, at 0.5 µM",10.6%
same,inhibition,"[10]; measured here: combo with cisplatin IC20, at 0.5 µM",-14.6%
same,inhibition,[11]; at 0.5 µM,-27.2% (inactive)
same,inhibition,"[11]; cisplatin combination, at 0.5 µM",-24.4%
same,inhibition,"[11]; cisplatin combination, at 5 µM",-61.7%
same,inhibition,"[11]; measured here: BGB IC40 combination 0.05 uM, at 0.05 µM",-27.3%
same,inhibition,"[11]; single agent, at 5 µM",-32.3%
same,inhibition,[12]; at 0.5 µM,-5.94% (inactive)
same,inhibition,"[12]; cisplatin combo, at 5 µM",-71.7%
same,inhibition,"[12]; measured here: BGB IC40 combination, at 0.05 µM",-15.2%
same,inhibition,[12]; [18],20.7%
same,inhibition,"[12]; single agent, at 5 µM",-42.9%
same,inhibition,[13]; at 0.5 µM,-19.2% (inactive)
same,inhibition,[13]; [16],-33.4%
same,inhibition,[13]; [17],-12.1%
same,inhibition,"[13]; single agent, at 0.05 µM",20.3%
same,inhibition,"[13]; single agent, at 5 µM",24%
O=C(c1ccccc1)c1ccc2n1CCC2C(=O)O (stereo not drawn),normalised LDH release,[14],0.828
CC[C@]1(O)C[C@@H]2CN(CCc3c([nH]c4ccccc34)[C@@](C(=O)OC)(c3cc4c(cc3OC)N(C)[C@H]3[C@@](O)(C(=O)OC)[C@H](OC(C)=O)[C@]5(CC)C=CCN6CC[C@]43[C@@H]65)C2)C1,fold fluorescence,[15],15.3 [at 55 µM] (inactive)
CN1CCN(CCCN2c3ccccc3Sc3ccc(C(F)(F)F)cc32)CC1,fold fluorescence,[15],10.1 [at 122.7 µM] (inactive)
OCCN(CCO)c1nc(N2CCCCC2)c2nc(N(CCO)CCO)nc(N3CCCCC3)c2n1,fold fluorescence,[15],2.89 (active)
COc1ccc2c(c1)c(CC(=O)O)c(C)n2C(=O)c1ccc(Cl)cc1,fold fluorescence,[15],4.17 [at 139.7 µM] (inactive)
O=C1N=C(O)CN1/N=C/c1ccc(-c2ccc([N+](=O)[O-])cc2)o1,fold fluorescence,[15],4.66 [at 159.1 µM] (inactive)
CNC(=O)Oc1ccc2c(c1)[C@]1(C)CCN(C)[C@@H]1N2C,normalised LDH release,[14],0.859
COc1cc2nc(N3CCN(C(=O)c4ccco4)CC3)nc(N)c2cc1OC,fold fluorescence,[15],6.39 [at 130.4 µM] (inactive)
Nc1c2c(nc3ccccc13)CCCC2,normalised LDH release,[14],0.878
